ATXN2 expr inh – inhibitors of ATXN2 expression; HEK-293 ATXN2-luciferase reporter, luminescence, 24 h; Potency, µM (top dose mostly 57 µM), for the others: top-dose activity change, negative = inhibition, usual class: inhibitors; actives 0.72% (n = 360,000); AID 1745845; also: potency is read from the fitted curve at half-maximal effect; % is scaled to controls: 0 for no effect and ±100 for the full control effect; nearly all actives have a fitted effect of over 55% in size
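qHTS (up to 57 uM final) was run with 24 h compound exposure of reporter cells at 37 °C. Each well was multiplexed: SteadyGlo luminescence measured ATXN2-luciferase expression after a fluorogenic Gly-Phe-AFC viability readout (25 uM final).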
IL-1B inflam inh – inflammasome signaling inhibition, IL-1 beta readout; actives 4.7% (n = 360,000); activity change, % at 57.5 µM; THP-1 LPS/ATP IL-1B secretion, AlphaLISA, 16 h; hits give low values; in the data active = activity change below about -50%; inconclusive = mostly about -30% to -49%; also: % is scaled to controls: 0 for no effect and ±100 for the full control effect
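Secreted IL-1B measured by AlphaLISA bead assay after 16 h compound exposure of THP-1 cells; compounds (final up to 57.5 uM) added 1 h before LPS (250 ng/mL) and ATP (1.25 mM) stimulation; lower signal means less secretion.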
SW480 rerep – induces DNA re-replication in SW480 colon adenocarcinoma cells; SW480 DNA re-replication, Hoechst DNA content imaging, 48 h; Potency, µM (titrated, usually from 46.1 µM), inactives show top-dose re-replication activation, hits mostly activators; actives 1.8% (n = 340,000); also: potency is read from the fitted curve at half-maximal effect; % of control where 0% means no effect; nearly all actives have a fitted effect of over 55% in size
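DNA re-replication was detected as more nuclei of elevated Hoechst intensity after 48 hr exposure to compound (23 nL pinned per well of 250 cells).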
ATXN viability – cell viability loss in ATXN counter-screen; S2 cells (HEK-293 line with an ATXN2-luciferase reporter) viability, CellTiter-Fluor protease fluorescence, 24 h; Potency, µM (highest dose often 56.7 µM), usual class: cytotoxic; actives 0.49% (n = 400,000); also: potency is read from the fitted curve at half-maximal effect; nearly all actives have a fitted effect of over 40% in size
PINK1 modulator – changes PINK1 expression; actives 0.2% (n = 410,000); PINK1 immunofluorescence, high-content cytometry, 24 h; Potency, µM (doses to about 76.6 µM), for inactives: at the highest dose activation (PINK1 increase), hits mostly activators; active = well fitted activation curve with a large enough effect; inconclusive = small, poorly fitted or top-dose-only effect; cell line not stated here; also: potency is read from the fitted curve at half-maximal effect; % of control where 0% means no effect; nearly all actives have a fitted effect of over 65% in size
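Measures PINK1 amount and localization on or inside mitochondria by immunofluorescence. Stable cells get compounds at 5 concentrations for 24 hours before fixation and staining; CCCP controls included.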
MCF10A rereplic – DNA re-replication induction in MCF 10a cells. actives 2.9% (n = 350,000). Potency, µM (top dose mostly 46.1 µM), without a hit: at the top dose activity, positive = re-replication, usual class: activators. MCF 10A DNA re-replication, Hoechst nuclear intensity, 48 h; also: potency is read from the fitted curve at half-maximal effect; % of control where 0% means no effect; nearly all actives have a fitted effect of over 50% in size
Active calls of the source: *; [ ] = dose if it differs, or a comment. An excerpt weighted towards active compounds, which were near 7.1% of everything screened. Unless noted, calls follow the shape of the dose curve; as a rule, active = well fitted curve in the direction sought with a large enough effect; inconclusive = small, poorly fitted or top-dose-only effect, or another doubt; inactive = no such curve, though single readings can be large; an effect the other way counts as inactive or inconclusive.

For COc1cccc(/C=C/C(=O)Oc2ccc(C(=O)c3ccc(F)cc3)cc2)c1 the results were ATXN2 expr inh 7.5%, IL-1B inflam inh 8.4, SW480 rerep -2.5%, ATXN viability inactive, PINK1 modulator inconclusive and MCF10A rereplic 1.6%.
O=C(COc1ccc([N+](=O)[O-])cc1)N1CCC(c2nc3ccccc3s2)CC1 was read as ATXN2 expr inh -38.4%, ATXN viability inconclusive and PINK1 modulator 1.1%.
`COc1ccc(CCNC(=O)/C(C#N)=C/c2cccc(OCc3ccccc3)c2)cc1OC` gave ATXN2 expr inh -20.5%, IL-1B inflam inh inconclusive, SW480 rerep inconclusive, ATXN viability inactive, PINK1 modulator inconclusive and MCF10A rereplic inconclusive.
Screening Cc1cc(C)c2nc3nc(C)c(C)cc3c(N)c2c1 returned ATXN2 expr inh inconclusive, IL-1B inflam inh -88.6*, SW480 rerep 0.1%, PINK1 modulator -3.0% and MCF10A rereplic inconclusive.
For OCCOCCOCCO the results were SW480 rerep 6.2% and MCF10A rereplic -2.1%.
O=C(NCC(c1ccco1)N1CCCC1)c1ccc(Cl)c(S(=O)(=O)N2CCc3ccccc32)c1 (configuration not stated) was read as ATXN2 expr inh -25.8%, IL-1B inflam inh -54.9*, SW480 rerep inconclusive, ATXN viability inconclusive, PINK1 modulator 3.6% and MCF10A rereplic inconclusive.
`COc1ccc(-c2nc(N)ncc2-c2ccccc2)c(O)c1` gave ATXN2 expr inh 4.7%, IL-1B inflam inh -21.6, SW480 rerep -1.2%, ATXN viability inactive, PINK1 modulator 0.2% and MCF10A rereplic 1.5%.
CCOC(=O)N1CCN(CCC(=O)c2ccc(OC)cc2)CC1 was read as IL-1B inflam inh -16.1, SW480 rerep inconclusive, ATXN viability inconclusive, PINK1 modulator 3.3% and MCF10A rereplic 14.6µM*.
`COc1ccc([N+](=O)[O-])cc1NC(=O)Nc1cccc(Cl)c1` gave ATXN2 expr inh inconclusive, IL-1B inflam inh -19.1, SW480 rerep inconclusive, ATXN viability inactive, PINK1 modulator 25.7% and MCF10A rereplic -0.2%.
Screening CC(=O)N/N=C/c1ccc([N+](=O)[O-])o1 returned ATXN2 expr inh -8.9%, SW480 rerep 9.9%, ATXN viability inactive and MCF10A rereplic inconclusive.
Screening O=C(NCC1CCN(Cc2cccc(Cl)c2)CC1)Nc1ccc(Cl)cc1 returned IL-1B inflam inh -61.4*, SW480 rerep 17.8%, ATXN viability inconclusive, PINK1 modulator 1.8% and MCF10A rereplic 22.1%.
CC1=CC(C)C(/C=N/N=C(N)N)C(C)C1 (configuration not stated) was read as ATXN2 expr inh -23.7%, IL-1B inflam inh -66.2*, SW480 rerep inconclusive, ATXN viability inactive, PINK1 modulator 3.8% and MCF10A rereplic inconclusive.
`CCOc1ccc(S(=O)(=O)Nc2ccc(Cl)cn2)c(C)c1C` gave ATXN2 expr inh 0.4%, IL-1B inflam inh 33.9, SW480 rerep -6.9%, ATXN viability inactive, PINK1 modulator 0.6%[38.3 µM] and MCF10A rereplic -0.7%.
`Nc1ncnc2c1ncn2[C@@H]1O[C@H](CO)[C@@H](O)[C@H]1O` gave ATXN2 expr inh 11.0%, IL-1B inflam inh -2.2, SW480 rerep 8.3%, ATXN viability inactive, PINK1 modulator 5.2% and MCF10A rereplic -3.8%.
`O=C(NCC(c1ccco1)N1CCc2ccccc2C1)c1cccc([N+](=O)[O-])c1` (configuration not stated) gave ATXN2 expr inh -10.6%, IL-1B inflam inh 3.9, SW480 rerep -0.3%, ATXN viability inactive, PINK1 modulator -0.9% and MCF10A rereplic 16.9%.
Screening Nc1nnn(-c2ccccc2)c1-c1ccccc1 returned ATXN2 expr inh 11.5%, IL-1B inflam inh 6.0, SW480 rerep 14.6µM*, ATXN viability inactive, PINK1 modulator -0.9% and MCF10A rereplic -0.8%.
Screening Fc1ccc2nc(Nc3nc4c(F)cc(F)cc4s3)sc2c1 returned ATXN2 expr inh -2.3%, IL-1B inflam inh -60.8*, SW480 rerep 1.3%, ATXN viability inconclusive, PINK1 modulator inconclusive and MCF10A rereplic 14.6µM*.
`Cc1ccc(NC(=S)NCCc2ccccc2)c(C)c1` gave ATXN2 expr inh 18.7%, IL-1B inflam inh -22.8, SW480 rerep inconclusive, ATXN viability inactive, PINK1 modulator -0.4% and MCF10A rereplic 16.9%.
Screening Nc1c(C(=O)NCC2CCCO2)c2nc3ccccc3nc2n1/N=C/c1ccncc1 (configuration not stated) returned ATXN2 expr inh -1.3%, IL-1B inflam inh 0.0, SW480 rerep -3.5%, ATXN viability inactive, PINK1 modulator 11.2% and MCF10A rereplic 24.6%.
Screening COc1ccccc1OCc1nc(C#N)c(NCc2ccc(C)cc2)o1 returned PINK1 modulator 0.0%.
Screening O=C(/C=C/c1ccc(S(=O)(=O)N2CCOCC2)cc1)NCc1ccc(Cl)cc1 returned ATXN2 expr inh -0.9%, IL-1B inflam inh -62.2*, SW480 rerep 9.2%, ATXN viability inactive, PINK1 modulator 2.1% and MCF10A rereplic 3.3%.
For CC1(C)c2[nH]c3ccccc3c2C[C@@H]2C(=O)N(Cc3ccccc3)C(=O)N21 the results were ATXN2 expr inh -11.7%, SW480 rerep inconclusive, ATXN viability inactive, PINK1 modulator 1.3% and MCF10A rereplic 23.1µM*.
`Cc1nn(-c2ccccc2)c(-n2cccc2)c1C(=O)N1CCN(c2ccccc2)CC1` gave ATXN2 expr inh -8.9%, ATXN viability inactive and PINK1 modulator 0.1%.
Screening CCOC(=O)Nc1ccc2c(c1)N(C(=O)CN)c1ccccc1CC2 returned ATXN2 expr inh -14.3%, IL-1B inflam inh -63.4*, SW480 rerep -36.8%, ATXN viability inactive, PINK1 modulator 6.5% and MCF10A rereplic inconclusive.
For O=C(Cc1ccccn1)c1ccc(Cl)cc1 the results were ATXN2 expr inh 13.3%, IL-1B inflam inh 14.2, SW480 rerep -2.3%, ATXN viability inactive, PINK1 modulator 2.8% and MCF10A rereplic 27.0%.
`Cc1ccc(NC(=O)C2CCCN2S(=O)(=O)c2cccc3cccnc23)cc1` (configuration not stated) gave PINK1 modulator -0.6%.
Screening Cc1ccc(C(=O)c2cn(Cc3cc(C)ccc3C)c3nc(C)ccc3c2=O)cc1 returned ATXN2 expr inh inconclusive, ATXN viability inactive and PINK1 modulator inconclusive.

Source: PubChem (National Center for Advancing Translational Sciences (NCATS))
